# Experimental data as given in PubChem BioAssay AID2284349 (EPA ToxCast).
# Records with an inconclusive call do not appear. Activity calls are given as the source filed them. Rule for the calls: active = hit-call score of the fitted dose curve at least 0.9, where 1 is the maximum; inconclusive = response in the unintended direction; inactive = score below 0.9.
# Molecular target: frog Peroxisome Proliferator-activated Receptor-gamma (PPARg), pparg (gene 397769) (UniProt P37234)
# Assay: ATG_frPPARg_EcoTox2: Attagene TRANS-FACTORIAL EcoTox-2 HepG2 Assay for frog Peroxisome Proliferator-activated Receptor-gamma (PPARg)
# Description: ATG_EcoTox2 is a cell-based, multiplexed assay created by modifying the existing Attagene TRANS-FACTORIAL system to include a panel of nuclear receptors from some or all the following species: human (Homo sapiens), african clawed frog (Xenopus laevis), rainbow trout (Oncorhynchus mykiss), japanese medaka (Oryzias latipes), and zebrafish (Danio rerio). The ECOTOX2-FACTORIAL format uses HepG2, a human liver cell line, with measurements taken at 24 hours after chemical dosing in a 24-well plate. ATG_frPPARg_EcoTox2 is one of 29 assay components calculated in the ATG_EcoTox2 assay. It is designed to make measurements of mRNA induction, a form of inducible reporter, as detected with fluorescence intensity signals by Reverse transcription polymerase chain reaction (RT-PCR) and Capillary electrophoresis technology.The assay endpoint ATG_frPPARg_EcoTox2 was analyzed in the positive analysis fitting direction relative to DMSO as the negative control and baseline of activity. Using a type of inducible reporter, measures of mRNA for gain-of-signal activity can be used to understand the reporter gene at the transcription factor-level as they relate to the gene PPARg. Furthermore, this assay endpoint can be referred to as a primary readout, because this assay has produced multiple assay endpoints where this one serves a reporter gene function. […]
# Chain of frog Peroxisome Proliferator-activated Receptor-gamma (PPARg), pparg (gene 397769) (P37234 whole entry, looked up): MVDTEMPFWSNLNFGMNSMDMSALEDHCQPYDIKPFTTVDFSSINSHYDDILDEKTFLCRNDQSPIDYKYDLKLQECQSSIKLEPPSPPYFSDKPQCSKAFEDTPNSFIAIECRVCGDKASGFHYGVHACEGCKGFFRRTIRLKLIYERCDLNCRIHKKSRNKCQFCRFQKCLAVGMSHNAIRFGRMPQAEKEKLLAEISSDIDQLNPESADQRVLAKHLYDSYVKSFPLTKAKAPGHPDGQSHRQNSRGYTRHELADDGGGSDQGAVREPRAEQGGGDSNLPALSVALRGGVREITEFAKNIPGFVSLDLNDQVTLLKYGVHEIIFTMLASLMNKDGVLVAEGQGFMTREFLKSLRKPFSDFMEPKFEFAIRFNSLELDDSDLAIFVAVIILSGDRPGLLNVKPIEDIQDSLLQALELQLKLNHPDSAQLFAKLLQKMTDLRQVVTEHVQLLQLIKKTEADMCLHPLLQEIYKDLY
row,Structure (SMILES),outcome
1,CCCCOCN(C(=O)CCl)c1c(CC)cccc1CC,inactive
2,O=S(=O)(O)C(F)(F)C(F)(F)C(F)(F)C(F)(F)C(F)(F)C(F)(F)F,inactive
